An excerpt weighted towards active compounds, which were near 13% of everything screened.
USP8 block – blocks human USP8 ubiquitin-rhodamine cleavage. purified USP8, Ub-rhodamine cleavage fluorescence, 30 min. inhibition, % at 20 µM. 47,000 compounds, 4.2% hits. P40818
Target sequence (P40818 whole entry, looked up): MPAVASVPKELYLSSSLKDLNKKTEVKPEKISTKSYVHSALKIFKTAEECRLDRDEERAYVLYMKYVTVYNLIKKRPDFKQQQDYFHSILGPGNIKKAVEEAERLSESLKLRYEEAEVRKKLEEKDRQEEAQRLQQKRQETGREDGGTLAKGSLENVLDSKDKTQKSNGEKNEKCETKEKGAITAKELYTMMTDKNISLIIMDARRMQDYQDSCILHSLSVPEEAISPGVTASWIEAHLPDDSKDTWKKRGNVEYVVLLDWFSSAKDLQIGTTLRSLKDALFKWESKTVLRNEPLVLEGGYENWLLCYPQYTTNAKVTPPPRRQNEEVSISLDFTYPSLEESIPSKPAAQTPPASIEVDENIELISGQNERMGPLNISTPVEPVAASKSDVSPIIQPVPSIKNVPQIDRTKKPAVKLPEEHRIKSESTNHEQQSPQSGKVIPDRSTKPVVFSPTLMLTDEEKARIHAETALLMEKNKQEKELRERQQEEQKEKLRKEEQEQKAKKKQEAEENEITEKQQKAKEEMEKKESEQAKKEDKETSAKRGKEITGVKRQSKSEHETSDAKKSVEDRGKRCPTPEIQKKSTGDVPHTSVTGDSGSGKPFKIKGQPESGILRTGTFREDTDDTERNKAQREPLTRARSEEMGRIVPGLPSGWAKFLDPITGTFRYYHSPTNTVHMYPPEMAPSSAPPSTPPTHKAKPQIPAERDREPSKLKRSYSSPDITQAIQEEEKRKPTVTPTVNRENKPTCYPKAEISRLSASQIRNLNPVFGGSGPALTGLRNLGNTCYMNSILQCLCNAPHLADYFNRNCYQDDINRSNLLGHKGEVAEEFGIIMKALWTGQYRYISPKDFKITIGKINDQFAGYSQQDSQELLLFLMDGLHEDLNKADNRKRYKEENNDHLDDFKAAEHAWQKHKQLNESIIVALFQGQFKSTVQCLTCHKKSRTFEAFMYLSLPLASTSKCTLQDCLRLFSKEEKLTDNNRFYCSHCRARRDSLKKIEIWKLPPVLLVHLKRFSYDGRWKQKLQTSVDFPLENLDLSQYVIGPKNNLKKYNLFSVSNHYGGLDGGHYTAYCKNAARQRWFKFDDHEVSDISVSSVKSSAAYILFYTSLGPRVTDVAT
USP28 inh – human USP28 deubiquitinase inhibition | inhibition, % at 25 µM | 47,000 compounds, 3% hits | purified USP28, Ub-rhodamine cleavage fluorescence, 30 min | Q96RU2
USP17 inh – inhibitors of human USP17 deubiquitinase; A8MUK1; purified USP17, Ub-rhodamine cleavage fluorescence, 3 h; inhibition, % at 50 µM; 47,000 compounds, 6.5% hits
USP30 block – human USP30 deubiquitinase inhibition | Q70CQ3 | purified USP30, Ub-rhodamine cleavage fluorescence | inhibition, % at 25 µM | 47,000 compounds, 5.3% hits
* = called active by the depositor; / = not tested or not shown. No stated cut-off is given here; in the data, active means inhibition above about 30%; inactive means the rest.

SMILES | USP8 block | USP28 inh | USP17 inh | USP30 block
O=C(CSc1nc2cc(S(=O)(=O)Nc3cccc(Cl)c3)ccc2o1)NC1CC1 | -76 | -6 | -10 | -9
COc1ccccc1CN(CCCn1ccnc1)CC1CCOC1 (stereo unspecified) | 36* | 8 | 14 | 18
O=C1CN(Cc2ccc(F)cc2)S(=O)(=O)c2ccccc2N1Cc1ccccc1F | 8 | 12 | 6 | 21
O=C(CC(c1ccccc1)c1ccccc1)NCc1ccccc1F | 5 | -3 | 3 | 17
CCOC(=O)C1CCN(C(=O)c2ccc3c(c2)NC(=O)C2CCCN32)CC1 (stereo unspecified) | 93* | 12 | 73* | 11
COc1ccccc1CN1CCCC2(Cc3ccccc3CNC2=O)C1 (stereo unspecified) | -51 | -5 | -1 | -4
O=C(Nc1ccc(N2CCN(C3CCCCC3)C2=O)nc1)c1ccncc1 | -136 | -60 | -57 | -244
O=C1c2ccccc2-c2nnc(-c3ccncc3)cc21 | 95* | 13 | 47* | 34*
NS(=O)(=O)c1ccc(Cl)c(C(=O)OCc2csc(Nc3ccccc3)n2)c1 | 16 | 71* | 10 | 6
O=C(Nc1ccccc1Cl)c1cc([N+](=O)[O-])ccc1N1CCCCC1 | 0 | 5 | 16 | 20
COc1ccc(-c2cc3c(=O)n(CC(=O)Nc4ccccc4F)ccn3n2)cc1OC | -2 | -3 | 70* | 9
Cc1cccc(C(=O)N2CCc3cc(-c4csc(NC(=O)CNc5ccccc5)n4)ccc32)c1 | 30 | -11 | 31* | -40
O=C(c1cnc2c(c1)c(-c1ccccc1)nn2CCO)c1ccccc1O | -17 | 6 | -10 | -7
O=C(CCO)N1C[C@@H]2CCN(C(=O)c3ccco3)[C@@H]2C1 | -54 | 6 | -3 | 4
COc1cc2c(cc1OC)CN(c1ncnc3sccc13)CC2 | -23 | / | -62 | /
CN(Cc1ccc2c(c1)OCO2)C(=O)Cn1cnc2sc(-c3ccccc3)cc2c1=O | 55* | -71 | -51 | -195
CCc1ccc(NC(=O)COC(=O)c2n[nH]c3ccccc23)cc1 | 28 | 43* | 71* | 28
O=C(COC(=O)C(Cc1c[nH]c2ccccc12)NC(=O)c1ccc(F)cc1)NCc1ccc(F)cc1 (stereo unspecified) | -6 | -4 | 9 | -3
CC1CC(C)CN(C(=O)CCc2nnc3ccc(N4CCCC4)nn23)C1 (stereo unspecified) | 21 | 7 | 18 | 31*
CCOC(=O)c1ccc(N2CCN(CC)CC2)c(NC(=O)Cc2ccccc2)c1 | 4 | 6 | 0 | -6
Cc1cccc(OCC(O)CNc2nc(C)cc(C)n2)c1 (stereo unspecified) | 4 | -5 | -26 | -7
COc1ccc(-c2nn(-c3ccccc3)c3[nH]c(=O)c(CNc4ccc5c(c4)OCCO5)cc23)cc1OC | 78* | 10 | 44* | -36
Cc1cc(NC(=O)CSc2nnc(-c3ccc4c(c3)OCCO4)o2)no1 | 31* | -11 | 11 | 0
COc1ccc2cc3c(nc2c1)OC(=O)N(Cc1ccccc1F)C3 | 37* | -2 | 2 | 12
O=C(CSc1cc(N2CCCCC2)ncn1)Nc1ccc2c(c1)OCCO2 | -15 | 49* | -9 | -12
SMILES | USP8 block | USP28 inh | USP17 inh | USP30 block
O=C1CCSc2ccccc2N1Cc1cccc(F)c1 | -12 | 17 | -6 | -16
O=C(c1cc2ccccc2o1)N1CCN=C1SCc1ccc(Cl)cc1 | -10 | -15 | 20 | -3
Cc1sc(NC(=O)c2ccco2)c(C(c2cccnc2)N2CCN(c3ccccc3F)CC2)c1C (stereo unspecified) | 17 | 12 | 1 | 0
CC(C)NC(=O)NC1CCN(c2nc3cccnc3n(Cc3ccccc3)c2=O)CC1 | 0 | -13 | 0 | -7
O=C(CCc1ccco1)N1CCC2(CC1)Nc1ccccc1S(=O)(=O)N2 | 12 | 7 | -5 | 11
CC1CCN(c2ccc3nnc(CCC(=O)NCc4ccc(CN5CCOCC5)o4)n3n2)CC1 | 12 | 31* | 9 | 19
O=C(O)c1c(Oc2ccc(Cl)cc2)c(-c2ccccc2)nc2ccccc12 | 10 | 4 | 16 | 14
c1coc(-c2nc3ccccc3n2CCC2CCCCC2)c1 | 68* | 26 | 36* | -18
O=C(Nc1nnc2n1CCCS2)c1cc2ccccc2o1 | -185 | 51* | -21 | 14
CCc1cc2c(=O)[nH]c(Cc3ccc(OC)cc3)nc2s1 | 35* | 11 | 58* | 40*

From PubChem BioAssay
